Structures can show the parent of a compound that is named as a salt.
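Note: breast cancer cell viability read out with the CCK-8 kit after co-treatment of each compound with the ferroptosis inducer RSL3.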

The test system of the test is HCC1937. The test is described as follows: relative cell viability, compound + RSL3, vs DMSO (fraction of DMSO control); higher = less growth inhibition. As to conditions: 72 h.
On to `COc1ccc(-c2coc3cc(OC)ccc3c2=O)cc1` [4',7-Dimethoxyisoflavone] + COC(=O)c1ccc([C@H]2c3[nH]c4ccccc4c3C[C@H](C(=O)OC)N2C(=O)CCl)cc1 [RSL3], for which the relative cell viability was found to be 0.251.

Consider `Cn1c2cc([S+](C)[O-])sc2c2cnn(Cc3cccc(N)c3)c(=O)c21` (centres undefined) + COC(=O)c1ccc([C@H]2c3[nH]c4ccccc4c3C[C@H](C(=O)OC)N2C(=O)CCl)cc1 [RSL3], for which the relative cell viability is 0.402.

Consider `CCCCCCS(=O)(=O)NC(=O)c1ccc(CSCc2ccc(-c3ccccc3)cc2)cc1` + COC(=O)c1ccc([C@H]2c3[nH]c4ccccc4c3C[C@H](C(=O)OC)N2C(=O)CCl)cc1 [RSL3], for which the relative cell viability was determined as 0.403.

In the case of `C[C@]12C=CC(=O)N[C@@H]1CC[C@@H]1[C@@H]2CC[C@]2(C)[C@@H](C(=O)Nc3cc(C(F)(F)F)ccc3C(F)(F)F)CC[C@@H]12` [Dutasteride] + COC(=O)c1ccc([C@H]2c3[nH]c4ccccc4c3C[C@H](C(=O)OC)N2C(=O)CCl)cc1 [RSL3], the relative cell viability worked out at 0.53.

Take `CCOC(=O)C(C)(C)Oc1ccc(Cl)cc1` [Clofibrate] + COC(=O)c1ccc([C@H]2c3[nH]c4ccccc4c3C[C@H](C(=O)OC)N2C(=O)CCl)cc1 [RSL3]: the relative cell viability stood at 0.728.

As to `CC[C@H](C)C(=O)O[C@H]1C[C@@H](C)C=C2C=C[C@H](C)[C@H](CC[C@@H]3C[C@@H](O)CC(=O)O3)[C@H]21` [Lovastatin] + COC(=O)c1ccc([C@H]2c3[nH]c4ccccc4c3C[C@H](C(=O)OC)N2C(=O)CCl)cc1 [RSL3], the relative cell viability was 0.867.

With `CC(C)[C@H](N=C(NS(=O)(=O)c1ccc(Cl)cc1)N1C[C@H](c2ccccc2)C(c2ccc(Cl)cc2)=N1)C(N)=O` + COC(=O)c1ccc([C@H]2c3[nH]c4ccccc4c3C[C@H](C(=O)OC)N2C(=O)CCl)cc1 [RSL3], the relative cell viability worked out at 0.551.

As to `O=C(O)CCn1c2c(c3ccccc31)C[C@H](NS(=O)(=O)c1ccc(F)cc1)CC2` [Ramatroban] + COC(=O)c1ccc([C@H]2c3[nH]c4ccccc4c3C[C@H](C(=O)OC)N2C(=O)CCl)cc1 [RSL3], the relative cell viability came to 0.41.

With `CN(C)C(=O)Nc1cccc(-c2ccc(N(C)C)cc2)c1` [Atglistatin] + COC(=O)c1ccc([C@H]2c3[nH]c4ccccc4c3C[C@H](C(=O)OC)N2C(=O)CCl)cc1 [RSL3], the relative cell viability was 0.321.

As to `CC(C)c1onc(-c2c(Cl)cccc2Cl)c1COc1ccc(/C=C/c2cccc(C(=O)O)c2)c(Cl)c1` + COC(=O)c1ccc([C@H]2c3[nH]c4ccccc4c3C[C@H](C(=O)OC)N2C(=O)CCl)cc1 [RSL3], the relative cell viability was found to be 0.874.

In the case of `C[C@H](CCC(=O)O)[C@H]1CC[C@H]2[C@@H]3CC[C@@H]4C[C@H](O)CC[C@]4(C)[C@H]3CC[C@]12C` [Lithocholic acid] + COC(=O)c1ccc([C@H]2c3[nH]c4ccccc4c3C[C@H](C(=O)OC)N2C(=O)CCl)cc1 [RSL3], the relative cell viability stood at 0.844.

On to `CC(C)(Oc1ccc(CCNC(=O)c2ccc(Cl)cc2)cc1)C(=O)O` [Bezafibrate] + COC(=O)c1ccc([C@H]2c3[nH]c4ccccc4c3C[C@H](C(=O)OC)N2C(=O)CCl)cc1 [RSL3], for which the relative cell viability is 0.594.

Take `O=C(O)c1cccnc1Nc1cccc(C(F)(F)F)c1` [Niflumic acid] + COC(=O)c1ccc([C@H]2c3[nH]c4ccccc4c3C[C@H](C(=O)OC)N2C(=O)CCl)cc1 [RSL3]: the relative cell viability worked out at 0.734.

For `O=C(O)c1ccnc(N2CC(O)(c3ccc(OCc4c(-c5c(Cl)cccc5Cl)noc4C4CC4)cc3Cl)C2)c1` [Cilofexor] + COC(=O)c1ccc([C@H]2c3[nH]c4ccccc4c3C[C@H](C(=O)OC)N2C(=O)CCl)cc1 [RSL3], the relative cell viability was found to be 0.368.

`CC(C)(C)N1C(=O)C(Nc2ccc(N3CCCCC3)cc2)=C(c2ccccc2)S1(=O)=O` + COC(=O)c1ccc([C@H]2c3[nH]c4ccccc4c3C[C@H](C(=O)OC)N2C(=O)CCl)cc1 [RSL3]: the relative cell viability is 0.686.

On to `O=C(CCCCCCCC(=O)NCCO)NCCO` [Adelmidrol] + COC(=O)c1ccc([C@H]2c3[nH]c4ccccc4c3C[C@H](C(=O)OC)N2C(=O)CCl)cc1 [RSL3], for which the relative cell viability stood at 0.659.

For the compound `O=C1c2cc(CO)cc(O)c2C(=O)c2c(O[C@@H]3O[C@H](CO)[C@@H](O)[C@H](O)[C@H]3O)cccc21` [Aloe-emodin-8-O-beta-D-glucopyranoside] + COC(=O)c1ccc([C@H]2c3[nH]c4ccccc4c3C[C@H](C(=O)OC)N2C(=O)CCl)cc1 [RSL3], the relative cell viability came to 0.368.

With `CC(C)(Oc1ccc(C(=O)c2ccc(Cl)cc2)cc1)C(=O)O` [Choline Fenofibrate] + COC(=O)c1ccc([C@H]2c3[nH]c4ccccc4c3C[C@H](C(=O)OC)N2C(=O)CCl)cc1 [RSL3], the relative cell viability amounted to 0.469.

Take `Cc1ccc(C)c(OCCCC(C)(C)C(=O)O)c1` [Gemfibrozil] + COC(=O)c1ccc([C@H]2c3[nH]c4ccccc4c3C[C@H](C(=O)OC)N2C(=O)CCl)cc1 [RSL3]: the relative cell viability was found to be 0.631.

`O=C1c2cccc(O)c2C(=O)c2c(O)cccc21` [Antrapurol] + COC(=O)c1ccc([C@H]2c3[nH]c4ccccc4c3C[C@H](C(=O)OC)N2C(=O)CCl)cc1 [RSL3]: the relative cell viability is 0.583.

With `CC(=O)N1CCN(c2ccc(OCC3COC(Cn4ccnc4)(c4ccc(Cl)cc4Cl)O3)cc2)CC1` (centres undefined) [Ketoconazole] + COC(=O)c1ccc([C@H]2c3[nH]c4ccccc4c3C[C@H](C(=O)OC)N2C(=O)CCl)cc1 [RSL3], the relative cell viability is 0.63.

For the compound `CC(c1cc2ccccc2s1)N(O)C(N)=O` (centres undefined) [Zileuton] + COC(=O)c1ccc([C@H]2c3[nH]c4ccccc4c3C[C@H](C(=O)OC)N2C(=O)CCl)cc1 [RSL3], the relative cell viability turned out to be 0.895.

With `COc1cc(N2CCN(C)CC2)ccc1Nc1ncc2c(n1)N(C1CCC1)C(=O)N(c1c(C)cccc1C)C2` + COC(=O)c1ccc([C@H]2c3[nH]c4ccccc4c3C[C@H](C(=O)OC)N2C(=O)CCl)cc1 [RSL3], the relative cell viability is 0.334.

In the case of `COc1ccc2c(=O)c(-c3ccccc3)coc2c1` [7-Methoxyisoflavone] + COC(=O)c1ccc([C@H]2c3[nH]c4ccccc4c3C[C@H](C(=O)OC)N2C(=O)CCl)cc1 [RSL3], the relative cell viability was 0.396.

For the compound `N=C(N)NC(=N)NCCc1ccccc1` [Phenformin hydrochloride] + COC(=O)c1ccc([C@H]2c3[nH]c4ccccc4c3C[C@H](C(=O)OC)N2C(=O)CCl)cc1 [RSL3], the relative cell viability was 0.653.

`COc1ccc(-c2cc(=O)c3c(O)c(OC)c(OC)c(OC)c3o2)cc1OC` + COC(=O)c1ccc([C@H]2c3[nH]c4ccccc4c3C[C@H](C(=O)OC)N2C(=O)CCl)cc1 [RSL3]: the relative cell viability was determined as 0.343.

In the case of `NC(CO)C(=O)O` (racemic) [DL-Serine] + COC(=O)c1ccc([C@H]2c3[nH]c4ccccc4c3C[C@H](C(=O)OC)N2C(=O)CCl)cc1 [RSL3], the relative cell viability was 0.399.

On to `CCC(CC)CC1(C(=O)Nc2ccccc2SC(=O)C(C)C)CCCCC1` [Dalcetrapib] + COC(=O)c1ccc([C@H]2c3[nH]c4ccccc4c3C[C@H](C(=O)OC)N2C(=O)CCl)cc1 [RSL3], for which the relative cell viability amounted to 0.654.

On to `COc1ccc(/C=C/c2cc(O)cc(O[C@@H]3O[C@H](CO)[C@@H](O)[C@H](O)[C@H]3O)c2)cc1` [Deoxyrhapontin] + COC(=O)c1ccc([C@H]2c3[nH]c4ccccc4c3C[C@H](C(=O)OC)N2C(=O)CCl)cc1 [RSL3], for which the relative cell viability worked out at 0.532.

`CC(C)(C)c1ccc(-c2nc3ccccc3[nH]2)cc1` + COC(=O)c1ccc([C@H]2c3[nH]c4ccccc4c3C[C@H](C(=O)OC)N2C(=O)CCl)cc1 [RSL3]: the relative cell viability worked out at 0.529.

In the case of `O=P(O)(O)OC(CO)CO` [β-Glycerol phosphate disodium salt pentahydrate] + COC(=O)c1ccc([C@H]2c3[nH]c4ccccc4c3C[C@H](C(=O)OC)N2C(=O)CCl)cc1 [RSL3], the relative cell viability amounted to 0.343.

With `C=C(C)[C@@H]1CC[C@]2(C)CC[C@]3(C)[C@H](CC[C@@H]4[C@@]5(C)CCC(=O)C(C)(C)[C@@H]5CC[C@]43C)[C@@H]12` + COC(=O)c1ccc([C@H]2c3[nH]c4ccccc4c3C[C@H](C(=O)OC)N2C(=O)CCl)cc1 [RSL3], the relative cell viability was 0.595.

Consider `C[N+](C)(C)CC(O)CC(=O)[O-]` (stereo not drawn) [L(-)-Carnitine] + COC(=O)c1ccc([C@H]2c3[nH]c4ccccc4c3C[C@H](C(=O)OC)N2C(=O)CCl)cc1 [RSL3], for which the relative cell viability amounted to 0.621.

As to `O=C(O)CCCc1cc2cc(Cl)ccc2n1S(=O)(=O)c1ccc2ncsc2c1` [Lanifibranor] + COC(=O)c1ccc([C@H]2c3[nH]c4ccccc4c3C[C@H](C(=O)OC)N2C(=O)CCl)cc1 [RSL3], the relative cell viability turned out to be 0.464.

Consider `COc1cc(C(C)=O)ccc1O` [Acetovanillone] + COC(=O)c1ccc([C@H]2c3[nH]c4ccccc4c3C[C@H](C(=O)OC)N2C(=O)CCl)cc1 [RSL3], for which the relative cell viability worked out at 0.389.

On to `O=C1/C(=C/c2cccs2)CC/C1=C\c1cccs1` + COC(=O)c1ccc([C@H]2c3[nH]c4ccccc4c3C[C@H](C(=O)OC)N2C(=O)CCl)cc1 [RSL3], for which the relative cell viability came to 0.357.

`O=S(=O)(Nc1ccc(C(O)(C(F)(F)F)C(F)(F)F)cc1)c1cccs1` + COC(=O)c1ccc([C@H]2c3[nH]c4ccccc4c3C[C@H](C(=O)OC)N2C(=O)CCl)cc1 [RSL3]: the relative cell viability was 0.617.

`C[C@H](CCCC(C)(C)O)[C@H]1CC[C@H]2[C@@H]3CC=C4C[C@@H](O)CC[C@]4(C)[C@H]3CC[C@]12C` [25-Hydroxycholesterol] + COC(=O)c1ccc([C@H]2c3[nH]c4ccccc4c3C[C@H](C(=O)OC)N2C(=O)CCl)cc1 [RSL3]: the relative cell viability worked out at 0.572.

Turning to `CC(C)(Oc1ccc(C2CC2(Cl)Cl)cc1)C(=O)O` (centres undefined) [Ciprofibrate] + COC(=O)c1ccc([C@H]2c3[nH]c4ccccc4c3C[C@H](C(=O)OC)N2C(=O)CCl)cc1 [RSL3], the relative cell viability came to 0.787.

The record behind these values is the supplement of paper PMC9492666.
